Source: PubChem BioAssay (National Center for Advancing Translational Sciences (NCATS))
Most compounds without a hit are left out; they make up all but 5.5% or so of the library.
Coupling enz = coupling enzyme interference in Giardia aldolase counter-screen. coupling enzyme system counterscreen, AmpLite Red fluorescence. activity change, negative = inhibition, % at 58.2 µM, hits read low. hit rate 0.67% among 290,000; in the data active means activity change below about -30%
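Fluorescence at 525 nm excitation and 598 nm emission measured inhibition of the coupled detection system without aldolase. Compounds (at 57.5 uM final) were preincubated 10 min at room temperature with coupling enzyme reagent before a 20 min substrate/AmpLite Red step.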
ELG1 DNA repair = ELG1-dependent DNA repair inhibition | HEK293T ELG1-luciferase reporter, luminescence, 16 h; DNA damage induced by 5-fluorouridine | Potency, µM (highest dose often 46.1 µM), usual class: inhibitors | hit rate 2.3% among 330,000 | AID 504467; further: nearly all actives have a fitted effect of over 55% in size
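Luminescence from the luciferase reporter, measured 30 min after ONE-Glo reagent at room temperature, was the read-out. Beforehand, 2,000 cells per well were exposed for 16 hr at 37 °C to 5-fluorouridine together with compound or vehicle.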
Sfp inh = Sfp phosphopantetheinyl transferase inhibition; Q9F4F7; AID 1490; Biochemical Sfp PPTase activity, qHTS; Potency, µM, actives largely listed as inhibitors; hit rate 3.5% among 310,000;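 further: the enzyme is Sfp with the accession as filed and its product quenches rhodamine fluorescence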
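With Hepes-Na pH 7.6 buffer containing 10 mM MgCl2, Sfp (15 nM) modified BHQ-2-YbbR (12.5 uM) using rhodamine-CoA (5 uM). Two reads 30 minutes apart at 525/598 nm yielded each well's rate.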
Giardia kill = Giardia lamblia killing; Giardia lamblia trophozoite viability; activity change, % at 7.66 µM, hits read low; hit rate 0.15% among 340,000; AID 540267; in the data active means activity change below about -80%; inconclusive means between about -30% and that limit;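 further: parasites exposed to compound for two days anaerobically before the ATP read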
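Viability, read as ATP luminescence: trophozoites at 100 cells/well, compound added, 48 hrs anaerobic at 37 deg C, then 15-30 min room-temperature development before reading.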
A number is an active result; – = inactive; ? = inconclusive; · = not tested or not shown; ! = not confirmed by another sample. Unless noted, the call rests on the fitted dose curve; in most records, active means well fitted curve in the direction sought with a large enough effect; inconclusive means small, poorly fitted or top-dose-only effect, or another doubt; inactive means no such curve, though single readings can be large; an effect the other way counts as inactive or inconclusive.

SMILES	Coupling enz	ELG1 DNA repair	Sfp inh	Giardia kill
C/C=C1\C2C=C(C)C[C@@]1(N)c1ccc(=O)[nH]c1C2	–	·	–	·
CCOC(=O)N1CCN(Cc2cn3ccccc3n2)CC1	–	–	56.2µM	–
CC(C)C[C@H]1C(=O)N2CCC[C@H]2[C@]2(O)O[C@](NC(=O)[C@@H]3C=C4c5cccc6[nH]c(Br)c(c56)CC4N(C)C3)(C(C)C)C(=O)N12 (stereo partly specified)	–	18µM	–	–
CN(C)[C@@H]1C(=O)C(C(N)=O)=C(O)[C@@]2(O)C(=O)C3=C(O)c4c(O)cccc4[C@@](C)(O)[C@H]3[C@H](O)[C@@H]12	–	–	45µM	–
CC(=O)O[C@H]1C(=O)[C@@]2(C)C([C@H](OC(=O)c3ccccc3)[C@]3(O)C[C@H](OC(=O)[C@H](O)[C@@H](NC(=O)c4ccccc4)c4ccccc4)C(C)=C1C3(C)C)[C@]1(OC(C)=O)CO[C@@H]1C[C@@H]2OC(=O)[C@H](C)NC(=O)c1ccc(-c2c3ccc(=O)cc-3oc3cc(O)ccc23)c(C(=O)O)c1 (stereo partly specified)	–	·	–	·
Cn1c(O)c(/C=C2\N=c3ccccc3=C2CCNC(=S)NC2CC2)c(=O)n(C)c1=O	–	?	32µM	–
C[C@H]1CN([C@@H](C)CO)C(=O)c2cc(NC(=O)C3CCCCC3)ccc2O[C@H]1CN(C)Cc1ccc(-c2ccccc2)cc1	·	10µM	·	–
Cc1ccc2cc3c(ccc4ccccc43)c3c2c1CC3	·	·	50µM	·
CCOP(=O)(OCC)c1nc(-c2ccc(Cl)cc2)oc1NCc1ccccc1	–	23.1µM	–	–
COc1cccc(N2C(=O)NC(=O)/C(=C/c3ccc([N+](=O)[O-])s3)C2=O)c1	–	–	25µM	–
COc1cc2c(cc1OC)-c1c(OC)c(OC)cc3c1C(C2)N(C)CC3 (stereo unspecified)	-42	?	–	–
N[C@H](CP(=O)(O)O)C(=O)O	–	·	–	·
CCOP(=S)(OCC)Oc1ccc2c(C)c(Cl)c(=O)oc2c1	–	·	–	–
CC[C@@]1(c2ccc(N)cc2)CCC(=O)NC1=O	–	·	–	·
CCCC(Cn1cncn1)c1ccc(Cl)cc1Cl (stereo unspecified)	–	·	–	·
CC(=O)c1ccc2c(c1)C1C(Cl)C(Sc3ccccc3[N+](=O)[O-])CC1C(C(=O)O)N2 (stereo unspecified)	–	?	56µM	–
CC(C)n1c(O)c(C2c3cc(Cl)ccc3Oc3[nH]c(=O)n(C(C)C)c(=O)c32)c(=O)[nH]c1=O (stereo unspecified)	–	?	28µM	–
O=c1[nH]c(=O)n(Cl)c(=O)n1Cl	·	·	–	·
COc1cc(C(=O)Nc2ccc(Br)cc2C(=O)c2ccccc2Cl)cc(OC)c1OC	–	–	–	–
O=C1C=Cc2ccccc2C1=O	-82	–	2.8µM	·
O=C1CN=C(c2ccc[nH]2)c2cc(Cl)ccc2N1	–	8.2µM	–	–
CC(C)[C@@]1(NC(=O)[C@@H]2C[C@H]3c4cccc5[nH]cc(c45)C[C@@H]3N(C)C2)O[C@]2(O)[C@H]3CCCN3C(=O)CN2C1=O	–	·	–	·
Cn1ccnc1P(=S)(c1nccn1C)c1nccn1C	–	–	50µM	–
COC(=O)[C@@H]1C[C@H](OC(C)=O)C(=O)[C@H]2[C@@]1(C)CC[C@H]1C(=O)O[C@H](c3ccoc3)C[C@]21C	–	·	–	·
CC1=C(O)C(=O)C=C2C1=CC=C1[C@]2(C)CC[C@@]2(C)C3C[C@](C)(C(=O)O)CC[C@@]3(C)CC[C@@]12C (stereo partly specified)	–	·	–	·
SMILES	Coupling enz	ELG1 DNA repair	Sfp inh	Giardia kill
CCCCn1c(O)c(C(CC)=NCc2cc(OC)cc(OC)c2)c(=O)[nH]c1=O	–	16µM	–	–
CNCCc1ccc(O)c(O)c1	·	·	56µM	–
CCC(C)n1c(O)c(C(c2ccccn2)c2c(O)n(C(C)CC)c(=S)[nH]c2=O)c(=O)[nH]c1=S (stereo unspecified)	–	–	50µM	–
COc1ccc(NS(=O)(=O)c2ccc(OCC(=O)N3CCN(C)CC3)cc2)cc1Cl	·	–	–	–
COc1cc(OC2CCN(C(C)=O)CC2)ccc1C(=O)N1CCC(N2C(=O)OCc3ccccc32)CC1	–	·	–	·
CCCCn1c(O)c(C(CC)=NCc2cccnc2)c(=O)[nH]c1=O	–	–	–	–
Cc1ccc(-c2n[nH]c(=S)n2-c2ccccc2)cc1	–	–	79µM	–
Cc1ccc(C(=O)Nc2nc3ccccc3[nH]2)cc1	–	?	–	-92
COC(=O)C1=Nc2ccccc2/C1=C\c1c(O)n(-c2ccc(Br)cc2)c(=O)[nH]c1=O	–	–	45µM	–
CC(C)[C@@]1(NC(=O)[C@@H]2C[C@@H]3c4cccc5[nH]cc(c45)C[C@H]3N(C)C2)O[C@@]2(O)[C@@H]3CCCN3C(=O)[C@H](Cc3ccccc3)N2C1=O	–	–	79µM!	–
COC(=O)C1=Nc2ccccc2/C1=C\c1c(O)n(-c2ccc(OC)cc2)c(=O)[nH]c1=O	–	–	50µM	–
CC(CCC(=O)O)C1CCC2C3C(=O)C[C@@H]4CC(=O)CC[C@@]4(C)C3CC(=O)[C@]12C (stereo partly specified)	–	·	–	·
COC(=O)CCC(=O)Nc1sc(Cc2ccccc2)c(C)c1C(N)=O	–	–	3.2µM	–
Cc1cccc(OCCn2cccc2/C=C2/C(=O)NC(=O)N(Cc3ccco3)C2=O)c1	–	?	56µM	–
CC1(C)[C@@H](O)C[C@H]2[C@](C)(O)[C@@H]3CC[C@H]4[C@@H](O)[C@@]3(C[C@@H](O)[C@@]21O)C[C@@]4(C)O	·	·	–	·
CCCSP(=S)(OCC)Oc1ccc(Cl)cc1Cl (stereo unspecified)	–	·	?	·
COP(=O)(OC)c1nc(-c2cccc3ccccc23)oc1N1CCCCC1	–	?	–	–
CC1=C2[C@@H]3OC(=O)[C@@H](C)[C@@H]3CC[C@]2(C)C=CC1=O	–	·	–	·
Cc1ccc(/C=C2\C(=O)NC(=S)N(c3ccccc3F)C2=O)s1	–	23µM	14µM	–
Cc1ccc(N/N=C/c2c(O)n(-c3ccccc3)c(=O)[nH]c2=O)cc1	–	4.1µM	–	–
COP(=S)(OC)Oc1ccc(S(=O)(=O)N(C)C)cc1	·	·	35µM	·
CCC(=O)CCCCC[C@@H]1NC(=O)[C@H]2CCCCN2C(=O)[C@H]([C@@H](C)CC)NC(=O)[C@H](Cc2cn(OC)c3ccccc23)NC1=O	–	·	–	·
FC(F)(F)c1ccc(CNCCc2ccc3c(c2)OCO3)cc1	–	–	79µM	–
c1cc2c(cc1[C@H]1OC[C@@H]3[C@H]1CO[C@H]3c1ccc3c(c1)OCO3)OCO2	–	·	–	·
CCCOP(=O)(OCCC)c1nc(-c2ccccc2)oc1NCc1ccccc1	–	?	–	–
SMILES	Coupling enz	ELG1 DNA repair	Sfp inh	Giardia kill
Cc1cccc(N2C(=O)NC(=O)/C(=C\c3cnc(-c4ccccc4)nc3)C2=O)c1	–	–	?	–
N#C/C(=C\c1ccc(O)c(O)c1)C(N)=S	-64	·	0.18µM	·
c1cc(CN2CCC3(CCNCC3)CC2)ccn1	–	·	–	·
CC(C)=CCCC1(C)C=Cc2c(O)c3c(c(CC=C(C)C)c2O1)OC12C(=CC4CC1C(C)(C)OC2(C/C=C(/C)C(=O)O)C4=O)C3=O (stereo unspecified)	–	·	–	·
CCOP(=S)(OCC)Oc1cc(C)oc(=O)c1	–	?	20µM	–
S=c1nc(-c2ccccc2)n(-c2ccccc2)[nH]1	–	?	–	–
